Outcome data for 40 molecules are collected here from PubChem BioAssay (EPA / NIEHS).

Records with an inconclusive call do not appear. Activity calls are given as the source filed them. How the source made its calls: active means hit-call score of the fitted dose curve at least 0.9, where 1 is the maximum; inconclusive means response in the unintended direction; inactive means score below 0.9.

The test is described as follows: ATG_Hpa5_TRANS: Attagene TRANS-FACTORIAL HepG2 Assay for human GAL4-Hpa5 Hepatocyte Transcription Factor Basal Promoter (AID 2282975).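 Further: hits are increases in reporter mRNA over DMSO baseline.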 The following applies: HepG2 Attagene GAL4-Hpa5 transcription reporter. The protocol: ATG_TRANS is a cell-based, multiplexed-readout assay that uses HepG2, a human liver cell line, with measurements taken at 24 hours after chemical dosing in a 24-well plate.ATG_Hpa5_TRANS is one of 30 assay component(s) measured or calculated from the ATG_TRANS assay. It is designed to make measurements of mRNA induction, a form of inducible reporter, as detected with fluorescence intensity signals by Reverse transcription polymerase chain reaction (RT-PCR) and Capillary electrophoresis technology.Data from the assay component ATG_Hpa5_TRANS was analyzed into 1 assay endpoint. This assay endpoint, ATG_Hpa5_TRANS, was analyzed in the positive analysis fitting direction relative to DMSO as the negative control and baseline of activity. Using a type of inducible reporter, measures of mRNA for gain-of-signal activity can be used to understand the background control at the transcription factor-level as they relate to the gene . Furthermore, this assay endpoint can be referred to as a secondary readout, because this assay has produced multiple assay endpoints where this one serves a background control function. To generalize the intended target to other relatable targets, this assay endpoint is annotated to the background measurement intended target family, where the subfamily is internal marker.
Human liver HepG2 cells are transiently transfected with multiple reporter transcription units (MRTUs) in 6-well plates using FuGene 6 reagent (Roche; 3 ml FuGene/1 mg DNA). The MRTU constructs are regulated by a cis-regulating element (promoter). […] A major difference between the CIS and TRANS system is that in CIS activities of endogenous TFs are measured, whereas the TRANS assay evaluates changes in activities of exogenous, chimeric NR-Gal4 proteins. […] At the end of 24 hour incubation, total RNA was isolated using TriZol reagent (Invitrogen). The isolated RNA is then reverse-transcribed using oligo(dT) primer and Mo-MLV reverse transcriptase (Invitrogen) with DNAse I (Ambion) treatment for 30 min. The one-tenth of the produced cDNA was amplified by PCR using Taq DNA polymerase (Invitrogen) and two reporter sequence-specific primers. The PCR products were fluorescently labeled by primer extension with 6-arboxyfluorescein (6-FAM) 5'-labeled reporter sequence-specific primer (2 min at 95 C, 20 s at 68 C and 10 min at 72 C) and these products were digested with 5U of HpaI (New England Biolabs) for 2h at 37 C. The fragments were purified using Qiaquick PCR columns (Qiagen), analyzed on an ABI 3130xL genetic analyzer (Applied Biosystems) with peak positions identified by using a set of X-rhodamine (ROX)-labeled MapMarker1000 molecular weight standards (BioVentures). The raw capillary electrophoresis data was processed using Attagraph software (Attagene).
As for `COP(=O)(OC)C(O)C(Cl)(Cl)Cl` (stereo not given), the outcome was inactive.

For the molecule `CCOP(=S)(OCC)SCCSCC`, the molecule was called inactive.

As to `CNC(=O)Oc1cccc2c1OC(C)(C)O2`, the call was inactive. Then `COP(=O)(NC(C)=O)SC` (stereo not given), with “inactive”. Then `CC(Oc1cccc(Cl)c1)C(=O)O` (stereo not given), with “inactive”; and `CNc1cnn(-c2cccc(C(F)(F)F)c2)c(=O)c1Cl`, with “inactive”. Then `CCCOCC(=Nc1ccc(Cl)cc1C(F)(F)F)n1ccnc1`, with “inactive”; and `CCOP(=S)(OCC)OC(Cl)C(Cl)(Cl)Cl` (stereo not given), with “inactive”; and `CCCCSP(=O)(SCCCC)SCCCC`, with “inactive”. Regarding `CCCSP(=O)(OCC)SCCC`, the molecule was called inactive. Then `N#CSCSC#N`, with “inactive”; and `CC(C)N(C(=O)SCC(Cl)=C(Cl)Cl)C(C)C`, with “inactive”; and `CNC(=O)ON=C(C)SC`, with “inactive”. Then `CCC(CC)Nc1c([N+](=O)[O-])cc(C)c(C)c1[N+](=O)[O-]`, with “inactive”; and `COP(=O)(OC)SCn1c(=O)oc2cc(Cl)cnc21`, with “inactive”; and `CCC(=O)Nc1ccc(Cl)c(Cl)c1`, with “inactive”.

As to `CC(=NC#N)N(C)Cc1ccc(Cl)nc1`, the outcome was inactive.

Turning to `Nc1c(Cl)cc([N+](=O)[O-])cc1Cl`, the molecule was classed as inactive.

For `CC(C)[C@H](C(=O)O[C@H](C#N)c1cccc(Oc2ccccc2)c1)c1ccc(Cl)cc1`, the call was inactive. Then `CCOP(=O)(SC(C)CC)N1CCSC1=O` (stereo not given), with “inactive”; and `C#CCC1=C(C)C(OC(=O)C2C(C=C(C)C)C2(C)C)CC1=O` (stereo not given), with “inactive”.

`CSc1nc(NC(C)C)nc(NC(C)C)n1`: the molecule was classed as inactive.

In the case of `O=[N+]([O-])c1cc(C(F)(F)F)c(Cl)c([N+](=O)[O-])c1Nc1ncc(C(F)(F)F)cc1Cl`, the call was inactive. As for `CCNc1nc(Cl)nc(NC(C)(C)C#N)n1`, the entry is “inactive”; as for `CCOC(=O)CC(SP(=O)(OC)OC)C(=O)OCC` (stereo not given), “inactive”; as for `CC(C)=CC1C(C(=O)OCN2C(=O)C3=C(CCCC3)C2=O)C1(C)C` (stereo not given), “inactive”. As for `CCOP(=O)(NC(C)C)Oc1ccc(SC)c(C)c1` (stereo not given), the entry is “inactive”; as for `CCc1cnc(C2=NC(C)(C(C)C)C(=O)N2)c(C(=O)O)c1` (stereo not given), “inactive”; as for `CSC1=N[C@@](C)(c2ccccc2)C(=O)N1Nc1ccccc1`, “inactive”.

With `C#CC(C)(C)NC(=O)c1cc(Cl)cc(Cl)c1`, the molecule was called inactive.

Turning to `CCCSP(=O)(OCC)Oc1ccc(Br)cc1Cl` (stereo not given), the molecule was called inactive. In the case of `CN(C)[C@@H]1C(=O)C(C(N)=O)=C(O)[C@@]2(O)C(=O)C3=C(O)c4c(O)cccc4[C@@](C)(O)[C@H]3[C@H](O)[C@@H]12`, the result was inactive. Then `O=c1ccc(=O)[nH][nH]1`, with “inactive”; and `COc1ccc(C(=CC(=O)N2CCOCC2)c2ccc(Cl)cc2)cc1OC`, with “inactive”. As for `CCCCN(CC)c1c([N+](=O)[O-])cc(C(F)(F)F)cc1[N+](=O)[O-]`, the entry is “inactive”.

For the molecule `CC[C@H](C)[C@H]1O[C@]2(C=C[C@@H]1C)C[C@@H]1C[C@@H](C/C=C(\C)[C@@H](O[C@H]3C[C@H](OC)[C@@H](O[C@H]4C[C@H](OC)[C@@H](NC)[C@H](C)O4)[C@H](C)O3)[C@@H](C)/C=C/C=C3\CO[C@@H]4[C@H](O)C(C)=C[C@@H](C(=O)O1)[C@]34O)O2`, the outcome was inactive. For the molecule `O=C(O)c1cc(Oc2ccc(C(F)(F)F)cc2Cl)ccc1[N+](=O)[O-]`, the molecule was called inactive. For the molecule `C[Si](Cn1cncn1)(c1ccc(F)cc1)c1ccc(F)cc1`, the call was inactive. Take `CCOC(=O)COc1cc(-c2nn(C)c(OC(F)F)c2Cl)c(F)cc1Cl`: the result was inactive. Then `CCC(=NOC/C=C/Cl)C1=C(O)CC(C2CCOCC2)CC1=O` (stereo not given), with “inactive”.
